The target in test [1] is Mitogen-activated protein kinase 3 (Homo sapiens) (UniProt P27361). Particulars: at 1 µM.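 Also: values are mean percent inhibition of MAPK3.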
For test [2], the target named is SRSF protein kinase 3 (Homo sapiens) (UniProt Q9UPE1). Particulars: at 0.1 µM.
The target is the same in test [3]. The following applies: at 1 µM.
The target of test [4] is Mitogen-activated protein kinase 14 (Homo sapiens) (UniProt Q16539). Particulars: at 0.1 µM.
Test [5] shares this target. Particulars: at 1 µM.
Test [6] deals with Mitogen-activated protein kinase 11 (Homo sapiens) (UniProt Q15759). The following applies: at 0.1 µM.
Chain of Mitogen-activated protein kinase 11 (Homo sapiens) (Q15759 whole entry): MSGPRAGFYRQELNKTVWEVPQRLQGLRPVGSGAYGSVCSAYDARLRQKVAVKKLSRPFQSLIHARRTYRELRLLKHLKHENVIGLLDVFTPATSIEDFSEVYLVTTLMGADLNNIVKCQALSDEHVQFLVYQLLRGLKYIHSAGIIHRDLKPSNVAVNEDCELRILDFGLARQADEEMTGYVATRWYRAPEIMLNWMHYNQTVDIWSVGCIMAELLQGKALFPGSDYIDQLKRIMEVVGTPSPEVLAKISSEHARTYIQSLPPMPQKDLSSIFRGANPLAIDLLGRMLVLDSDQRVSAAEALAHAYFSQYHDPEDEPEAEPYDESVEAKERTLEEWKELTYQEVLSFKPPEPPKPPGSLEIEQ
Test [7] shares this target. Particulars: at 1 µM.
Test [8] deals with T1, Mitogen-activated protein kinase 13 (Homo sapiens) (UniProt O15264).
T1 sequence (whole entry): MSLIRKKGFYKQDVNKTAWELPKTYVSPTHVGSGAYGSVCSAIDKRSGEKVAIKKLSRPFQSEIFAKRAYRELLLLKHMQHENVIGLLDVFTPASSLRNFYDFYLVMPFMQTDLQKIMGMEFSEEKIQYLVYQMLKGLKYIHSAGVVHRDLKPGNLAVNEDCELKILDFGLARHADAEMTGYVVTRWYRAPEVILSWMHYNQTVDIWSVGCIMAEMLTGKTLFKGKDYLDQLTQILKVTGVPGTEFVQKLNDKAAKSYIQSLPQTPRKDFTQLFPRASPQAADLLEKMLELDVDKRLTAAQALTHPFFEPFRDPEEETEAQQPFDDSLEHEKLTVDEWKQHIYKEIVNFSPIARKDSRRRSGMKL
The following applies: at 0.1 µM.

Test [9] deals with T1, Mitogen-activated protein kinase 13 (Homo sapiens). The following applies: at 1 µM.
The target of test [10] is T2, Mitogen-activated protein kinase 12 (Homo sapiens) (UniProt P53778).
T2 sequence (whole entry): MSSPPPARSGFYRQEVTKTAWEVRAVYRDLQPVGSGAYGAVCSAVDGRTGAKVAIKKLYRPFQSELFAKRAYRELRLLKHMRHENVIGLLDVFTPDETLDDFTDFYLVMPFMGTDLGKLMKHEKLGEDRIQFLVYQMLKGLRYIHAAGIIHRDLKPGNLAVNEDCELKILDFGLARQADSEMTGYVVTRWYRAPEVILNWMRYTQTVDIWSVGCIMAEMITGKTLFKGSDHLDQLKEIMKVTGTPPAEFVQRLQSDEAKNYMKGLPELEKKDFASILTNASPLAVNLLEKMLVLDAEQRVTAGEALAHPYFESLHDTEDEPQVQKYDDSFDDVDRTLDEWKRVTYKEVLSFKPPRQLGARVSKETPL
Particulars: at 0.1 µM.

Test [11] has as its target T2, Mitogen-activated protein kinase 12 (Homo sapiens). Particulars: at 1 µM.
Test [12] addresses SRSF protein kinase 1 (Homo sapiens) (UniProt Q96SB4). Particulars: at 0.1 µM.
For test [13] the target is unchanged. The following applies: at 1 µM.
Test [14] concerns the target Phosphatidylinositol 4,5-bisphosphate 3-kinase catalytic subunit alpha isoform (Homo sapiens) (UniProt P42336). Particulars: at 0.1 µM.
Test [15] shares this target. Particulars: at 1 µM.
Test [16] addresses T3, Phosphatidylinositol 4,5-bisphosphate 3-kinase catalytic subunit delta isoform (Homo sapiens) (UniProt O00329).
T3 sequence (whole entry): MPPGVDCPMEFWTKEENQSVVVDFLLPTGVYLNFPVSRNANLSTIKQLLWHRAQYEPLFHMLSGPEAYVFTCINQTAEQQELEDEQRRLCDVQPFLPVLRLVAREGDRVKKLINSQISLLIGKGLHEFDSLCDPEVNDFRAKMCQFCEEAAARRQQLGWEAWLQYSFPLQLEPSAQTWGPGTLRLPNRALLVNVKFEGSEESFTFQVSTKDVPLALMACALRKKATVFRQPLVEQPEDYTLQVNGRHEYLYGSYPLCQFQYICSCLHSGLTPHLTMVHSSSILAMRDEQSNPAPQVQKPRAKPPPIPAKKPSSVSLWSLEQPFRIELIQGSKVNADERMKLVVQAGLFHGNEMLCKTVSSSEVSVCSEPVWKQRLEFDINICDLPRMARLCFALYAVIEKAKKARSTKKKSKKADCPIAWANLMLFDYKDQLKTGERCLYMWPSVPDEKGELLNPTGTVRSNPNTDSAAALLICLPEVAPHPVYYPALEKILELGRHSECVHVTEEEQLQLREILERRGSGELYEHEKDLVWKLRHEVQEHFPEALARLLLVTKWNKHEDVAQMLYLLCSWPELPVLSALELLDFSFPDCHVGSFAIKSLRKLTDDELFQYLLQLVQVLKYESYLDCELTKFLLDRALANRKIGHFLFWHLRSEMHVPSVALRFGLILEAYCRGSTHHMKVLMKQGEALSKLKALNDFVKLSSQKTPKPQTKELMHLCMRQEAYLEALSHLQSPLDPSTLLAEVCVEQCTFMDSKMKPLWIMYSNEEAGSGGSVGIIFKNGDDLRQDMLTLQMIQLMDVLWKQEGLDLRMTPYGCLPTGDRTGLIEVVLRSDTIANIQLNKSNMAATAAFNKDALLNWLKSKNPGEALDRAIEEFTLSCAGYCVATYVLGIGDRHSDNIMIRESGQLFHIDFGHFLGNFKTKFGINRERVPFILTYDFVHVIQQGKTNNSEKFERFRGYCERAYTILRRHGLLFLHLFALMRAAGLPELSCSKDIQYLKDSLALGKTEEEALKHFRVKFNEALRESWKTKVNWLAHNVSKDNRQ
The following applies: at 0.1 µM.

Test [17] deals with T3, Phosphatidylinositol 4,5-bisphosphate 3-kinase catalytic subunit delta isoform (Homo sapiens). Particulars: at 1 µM.
Test [18] concerns the target Phosphatidylinositol 4-kinase beta (Homo sapiens) (UniProt Q9UBF8). The following applies: at 0.1 µM.
The target is the same in test [19]. Particulars: at 1 µM.
Test [20] has as its target Sphingosine kinase 1 (Homo sapiens) (UniProt Q9NYA1). Particulars: at 0.1 µM.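 Also: mean percent inhibition of SPHK1 activity, measured within the GSK PKIS screening panel.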

Structures are written as SMILES.

Chain of Phosphatidylinositol 4,5-bisphosphate 3-kinase catalytic subunit alpha isoform (Homo sapiens) (P42336 whole entry, canonical isoform): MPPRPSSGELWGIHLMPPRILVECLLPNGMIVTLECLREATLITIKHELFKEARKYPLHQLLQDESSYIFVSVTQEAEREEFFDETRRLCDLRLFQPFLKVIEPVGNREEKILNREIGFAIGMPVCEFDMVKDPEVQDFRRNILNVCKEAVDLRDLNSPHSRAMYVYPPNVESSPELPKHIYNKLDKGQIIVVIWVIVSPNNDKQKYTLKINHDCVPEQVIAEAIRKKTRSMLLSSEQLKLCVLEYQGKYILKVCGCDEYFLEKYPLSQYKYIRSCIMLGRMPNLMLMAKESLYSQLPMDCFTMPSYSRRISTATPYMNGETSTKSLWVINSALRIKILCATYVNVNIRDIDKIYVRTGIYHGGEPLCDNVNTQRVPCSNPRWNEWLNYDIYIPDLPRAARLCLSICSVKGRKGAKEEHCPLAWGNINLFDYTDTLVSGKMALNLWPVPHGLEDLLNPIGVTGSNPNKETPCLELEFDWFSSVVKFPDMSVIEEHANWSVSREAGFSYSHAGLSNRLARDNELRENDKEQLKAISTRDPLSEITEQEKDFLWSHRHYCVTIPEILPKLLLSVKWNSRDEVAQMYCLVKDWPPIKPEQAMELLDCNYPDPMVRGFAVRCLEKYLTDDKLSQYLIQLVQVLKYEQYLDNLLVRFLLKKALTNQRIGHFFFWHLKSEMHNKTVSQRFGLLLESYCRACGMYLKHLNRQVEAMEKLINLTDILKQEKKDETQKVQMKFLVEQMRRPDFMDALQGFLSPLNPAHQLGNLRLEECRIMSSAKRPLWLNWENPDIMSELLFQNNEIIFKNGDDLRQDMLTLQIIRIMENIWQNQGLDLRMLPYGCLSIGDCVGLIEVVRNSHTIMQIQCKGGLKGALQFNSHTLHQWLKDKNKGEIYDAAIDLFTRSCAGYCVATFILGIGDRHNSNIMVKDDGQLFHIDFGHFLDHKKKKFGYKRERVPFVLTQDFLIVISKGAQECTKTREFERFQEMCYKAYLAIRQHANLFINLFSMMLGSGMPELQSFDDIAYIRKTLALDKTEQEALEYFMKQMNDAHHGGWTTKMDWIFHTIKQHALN
Chain of Sphingosine kinase 1 (Homo sapiens) (Q9NYA1 whole entry): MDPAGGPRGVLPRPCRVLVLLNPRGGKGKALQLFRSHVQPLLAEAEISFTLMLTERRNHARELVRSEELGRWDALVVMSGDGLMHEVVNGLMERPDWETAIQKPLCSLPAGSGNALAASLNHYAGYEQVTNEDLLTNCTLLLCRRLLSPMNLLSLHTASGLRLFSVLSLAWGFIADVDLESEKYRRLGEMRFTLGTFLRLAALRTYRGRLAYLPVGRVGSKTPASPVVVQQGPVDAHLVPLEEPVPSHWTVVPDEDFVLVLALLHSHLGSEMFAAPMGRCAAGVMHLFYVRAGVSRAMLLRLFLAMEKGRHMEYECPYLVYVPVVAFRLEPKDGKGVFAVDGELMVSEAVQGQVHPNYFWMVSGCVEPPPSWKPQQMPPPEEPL
Chain of SRSF protein kinase 1 (Homo sapiens) (Q96SB4 whole entry): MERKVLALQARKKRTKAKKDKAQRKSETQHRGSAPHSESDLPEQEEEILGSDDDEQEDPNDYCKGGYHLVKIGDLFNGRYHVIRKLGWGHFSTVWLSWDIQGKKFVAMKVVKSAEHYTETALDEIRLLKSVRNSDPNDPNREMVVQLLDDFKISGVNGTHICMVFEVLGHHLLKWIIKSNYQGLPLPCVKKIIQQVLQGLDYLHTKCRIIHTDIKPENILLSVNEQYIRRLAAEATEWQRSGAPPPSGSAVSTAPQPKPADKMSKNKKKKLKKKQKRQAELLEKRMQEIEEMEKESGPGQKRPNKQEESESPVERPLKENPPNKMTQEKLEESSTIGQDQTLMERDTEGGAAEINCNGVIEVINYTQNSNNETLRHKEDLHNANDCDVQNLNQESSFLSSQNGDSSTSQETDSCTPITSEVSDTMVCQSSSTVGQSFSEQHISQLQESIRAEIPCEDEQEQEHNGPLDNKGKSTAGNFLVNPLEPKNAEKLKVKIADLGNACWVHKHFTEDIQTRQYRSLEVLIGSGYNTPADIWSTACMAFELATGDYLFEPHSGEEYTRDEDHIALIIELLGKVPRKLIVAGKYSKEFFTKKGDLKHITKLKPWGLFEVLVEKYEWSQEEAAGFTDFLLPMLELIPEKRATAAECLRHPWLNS
Chain of Phosphatidylinositol 4-kinase beta (Homo sapiens) (Q9UBF8 2-816 limits assumed): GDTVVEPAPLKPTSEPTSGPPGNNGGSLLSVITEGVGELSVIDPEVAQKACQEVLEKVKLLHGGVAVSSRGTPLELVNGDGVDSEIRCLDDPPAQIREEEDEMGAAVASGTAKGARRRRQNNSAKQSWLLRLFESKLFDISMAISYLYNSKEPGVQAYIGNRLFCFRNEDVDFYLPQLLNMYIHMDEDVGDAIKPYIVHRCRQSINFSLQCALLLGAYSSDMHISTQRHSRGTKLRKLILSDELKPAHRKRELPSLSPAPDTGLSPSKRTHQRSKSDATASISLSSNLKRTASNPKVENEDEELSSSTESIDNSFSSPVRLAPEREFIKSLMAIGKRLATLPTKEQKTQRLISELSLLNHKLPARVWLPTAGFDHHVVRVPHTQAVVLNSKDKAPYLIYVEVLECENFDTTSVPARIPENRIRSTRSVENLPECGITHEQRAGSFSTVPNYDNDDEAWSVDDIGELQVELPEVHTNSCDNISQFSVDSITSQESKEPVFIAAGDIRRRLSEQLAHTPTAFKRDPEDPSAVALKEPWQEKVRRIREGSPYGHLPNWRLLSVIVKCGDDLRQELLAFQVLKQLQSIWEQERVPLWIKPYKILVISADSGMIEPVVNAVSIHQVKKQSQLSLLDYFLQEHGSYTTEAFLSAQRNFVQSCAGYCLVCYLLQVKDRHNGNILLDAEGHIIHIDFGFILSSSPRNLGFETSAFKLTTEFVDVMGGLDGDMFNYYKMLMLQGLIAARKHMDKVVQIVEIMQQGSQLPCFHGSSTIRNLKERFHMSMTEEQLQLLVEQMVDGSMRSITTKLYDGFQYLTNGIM
Chain of Mitogen-activated protein kinase 3 (Homo sapiens) (P27361 whole entry): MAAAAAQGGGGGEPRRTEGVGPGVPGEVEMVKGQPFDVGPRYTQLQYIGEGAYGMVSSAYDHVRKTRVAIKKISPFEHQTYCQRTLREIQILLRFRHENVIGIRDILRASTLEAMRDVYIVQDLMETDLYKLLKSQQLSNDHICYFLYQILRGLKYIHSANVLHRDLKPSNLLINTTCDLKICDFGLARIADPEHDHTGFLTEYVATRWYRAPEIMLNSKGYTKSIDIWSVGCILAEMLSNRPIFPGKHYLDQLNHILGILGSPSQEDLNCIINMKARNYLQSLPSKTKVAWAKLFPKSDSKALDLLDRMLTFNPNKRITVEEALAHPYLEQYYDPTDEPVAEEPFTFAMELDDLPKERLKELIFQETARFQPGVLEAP
Chain of Mitogen-activated protein kinase 14 (Homo sapiens) (Q16539 whole entry): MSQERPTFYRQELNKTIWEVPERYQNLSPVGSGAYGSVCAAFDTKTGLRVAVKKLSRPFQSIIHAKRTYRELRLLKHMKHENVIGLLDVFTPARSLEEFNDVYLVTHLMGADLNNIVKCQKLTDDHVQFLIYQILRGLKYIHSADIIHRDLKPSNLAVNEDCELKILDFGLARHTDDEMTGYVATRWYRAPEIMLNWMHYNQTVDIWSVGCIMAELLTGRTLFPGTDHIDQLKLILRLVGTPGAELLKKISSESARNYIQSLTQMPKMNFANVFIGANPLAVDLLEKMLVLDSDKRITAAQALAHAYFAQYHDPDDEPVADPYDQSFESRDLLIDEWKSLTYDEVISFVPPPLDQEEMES
Chain of SRSF protein kinase 3 (Homo sapiens) (Q9UPE1 whole entry): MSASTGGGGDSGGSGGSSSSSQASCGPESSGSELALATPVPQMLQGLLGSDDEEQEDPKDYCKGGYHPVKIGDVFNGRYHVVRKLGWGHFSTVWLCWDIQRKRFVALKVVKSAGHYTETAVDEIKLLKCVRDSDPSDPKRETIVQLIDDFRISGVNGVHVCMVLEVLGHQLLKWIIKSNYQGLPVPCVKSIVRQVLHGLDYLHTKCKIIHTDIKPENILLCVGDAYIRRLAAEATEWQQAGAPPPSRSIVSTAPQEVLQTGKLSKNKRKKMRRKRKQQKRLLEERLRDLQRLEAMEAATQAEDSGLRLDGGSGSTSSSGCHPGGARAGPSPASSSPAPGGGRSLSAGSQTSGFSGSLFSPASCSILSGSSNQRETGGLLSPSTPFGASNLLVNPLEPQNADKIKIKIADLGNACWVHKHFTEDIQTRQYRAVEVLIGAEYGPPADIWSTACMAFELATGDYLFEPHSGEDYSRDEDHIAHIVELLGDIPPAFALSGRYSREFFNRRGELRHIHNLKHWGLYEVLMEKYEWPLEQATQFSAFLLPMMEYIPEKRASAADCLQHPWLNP

On to `COc1cc(Nc2nccc(Nc3ccc4c(C)n[nH]c4c3)n2)cc(OC)c1OC`, for which the inhibition (commonly the change of the read-out against control, counted positive when it falls) in test [1] amounted to 2.18%; in test [2], 1.08%; in [3], 0.79%; in [4], 4.78%; in [5] it was 10%; in test [6], 2.04%. For the same compound, the inhibition in test [7] is 6.13%; in test [8], 3.72%; in test [9], 4.71%; in test [10] it was -0.26%; in test [11] it was 1.69%; in test [12], -2.15%. The inhibition in [13] was -3.51%; in [14], 1.57%; in test [15], 3.03%; in test [16], 2.45%; in test [17], 21.3%; in test [18], 3.96%. Moreover, the values for the inhibition in test [19] and in test [20] were 4.89% and -0.37%, respectively.

In the case of `Clc1ccc(-c2nn3ncccc3c2-c2ccnc(Nc3ccccc3)n2)cc1`, the inhibition is 0.24% in test [1]; -0.67% in test [2]; -1.16% in test [3]; 46.5% in test [4]; 82.8% in [5]; 13.1% in [6]. Moreover, the inhibition was 58.8% in test [7]; 0.09% in test [8]; 1.39% in test [9]; 2.11% in test [10]; 1.71% in test [11]; -1.15% in test [12]. In addition, the inhibition is -1.1% in test [13]; 2.48% in test [14]; 5.33% in [15]; 4.92% in [16]; 7.17% in [17]; -0.39% in [18]. Further, the inhibition in [19] is 0.11%; in test [20], 0.81%.

Take `CCCN(CCS(C)(=O)=O)Cc1ccc(-c2ccc3ncnc(Nc4ccc(OCc5cccc(F)c5)c(Cl)c4)c3c2)o1`: the inhibition in [1] was 2.62%; in test [2], -1.91%; in test [3], -0.61%; in test [4] it was 10.4%; in test [5], 4.25%; in test [6] it was 0.78%. Further, the inhibition in test [7] is 0.65%; in [8], 4.35%; in test [9], 2.64%; in [10], 0.9%; in test [11], 1.28%; in test [12], -1.14%. Further, the inhibition is -0.67% in [13]; 0.82% in test [14]; 4.19% in test [15]; 0.06% in [16]; 6.07% in test [17]; 1.73% in test [18]. The figures for the inhibition in [19] and in test [20] were 0.08% and 7%, respectively.

`COc1cc(/C=N/Nc2ncnc3[nH]ncc23)ccc1O`: the inhibition in [1] was 6.69%; in test [2], 0.77%; in test [3], 1.87%; in [4] it was 7.26%; in test [5], 6.91%; in [6] it was 4.13%. Besides, the inhibition was 4.56% in test [7]; 1.51% in test [8]; 5.72% in [9]; 0.15% in test [10]; 2.2% in [11]; -1.89% in test [12]. The inhibition in test [13] stood at 2.08%; in [14], 10.2%; in test [15] it was 44.2%; in [16], 3.6%; in test [17] it was 20.3%; in [18], 6.86%. Moreover, the inhibition is 30.9% in test [19] and -1.46% in test [20].

Regarding `COc1ccc2[nH]c3c4[nH]c5ccc(OC)cc5c4c4c(c3c2c1)C(=O)NC4=O`, the inhibition stood at 6.91% in test [1]; 1.23% in test [2]; 18.3% in test [3]; 4.65% in [4]; 10.8% in test [5]; 3.15% in test [6]. Besides, the inhibition in [7] is 7.66%; in test [8] it was 0.8%; in test [9], 2.74%; in test [10] it was 4.16%; in test [11] it was 1.03%; in [12], -1%. Further, the inhibition in [13] was 6.5%; in test [14] it was 6.77%; in [15] it was 14.6%; in [16] it was 4.48%; in [17], 10.1%; in test [18], -1.55%. Further, the figures for the inhibition in test [19] and in [20] were -0.12% and -3.65%, respectively.

With `Cc1cccc2c1NC(=O)/C2=N\Nc1ccc(S(N)(=O)=O)cc1`, the inhibition came to 2.55% in test [1]; 0.51% in [2]; 1.03% in test [3]; 3.09% in [4]; 5.54% in test [5]; 1.05% in [6]. Also, the inhibition in test [7] is 1.3%; in test [8], 1.89%; in [9], 3.48%; in test [10], -3.68%; in test [11], 0.72%; in test [12] it was -0.92%. In addition, the inhibition in test [13] is -1.02%; in test [14] it was 2.47%; in test [15] it was 1.9%; in [16] it was 1.83%; in test [17], 3.28%; in test [18] it was -4.22%. The values for the inhibition in test [19] and in test [20] were -2.85% and 0.78%, respectively.

Regarding `COc1ccc(-c2nn3ncccc3c2-c2ccnc(Nc3ccc4c(c3)OCCO4)n2)cc1`, the inhibition is 1.27% in [1]; -1.29% in [2]; -0.23% in test [3]; 68.9% in test [4]; 87% in test [5]; 48.6% in test [6]. For the same compound, the inhibition in test [7] was 75.4%; in [8], 0.57%; in test [9], -1.08%; in [10], 0.47%; in test [11] it was 1.16%; in test [12] it was -0.82%. Further, the inhibition in test [13] is -2.72%; in test [14], 2.37%; in [15], 3.63%; in test [16] it was 2.13%; in [17] it was 5.91%; in test [18] it was -2.82%. Besides, the inhibition was -1.12% in test [19] and -0.35% in test [20].
